Screening data: PubChem BioAssay, National Center for Advancing Translational Sciences (NCATS)
IMPase cell inh – cell-permeable inhibitors of inositol monophosphatase (IMPase); P97697; CHO-M1 cells, IP1 accumulation, HTRF TR-FRET ratio; inhibition (IP1 accumulation), % at 46.1 µM; 120,000 tested, under 10 active; active means well fitted curve in the direction sought with a large enough effect in the signal ratio, not every such curve was filed as active; inconclusive means small, poorly fitted or top-dose-only effect, or a change in a side signal; inactive means no such curve, though single readings can be large or run the other way; the % refers to the signal ratio;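 further: cells stimulated with carbachol in lithium chloride buffer; higher means more IMPase inhibition seen as more IP1 and lower FRET ratio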
Target sequence (P97697 whole entry, looked up): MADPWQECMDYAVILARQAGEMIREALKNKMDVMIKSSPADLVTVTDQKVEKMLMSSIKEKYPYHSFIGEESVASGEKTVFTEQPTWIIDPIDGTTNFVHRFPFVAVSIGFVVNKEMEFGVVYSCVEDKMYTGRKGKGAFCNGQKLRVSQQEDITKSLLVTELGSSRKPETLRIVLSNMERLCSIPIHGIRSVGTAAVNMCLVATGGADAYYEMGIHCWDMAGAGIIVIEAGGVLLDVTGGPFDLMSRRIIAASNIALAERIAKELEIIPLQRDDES
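Cellular IMPase inhibition is scored as a rise in cytosolic IP1, detected by competitive TR-FRET between d2-labelled IP1 and a europium anti-IP1 antibody. M1-expressing CHO cells were stimulated with carbachol for 30 min at 37C, with lithium (50 mM LiCl) present in the buffer.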
IMPase Li cell – cell-permeable IMPase inhibitors with lithium potentiation; Potency, µM (titrated, usually from 59.4 µM), actives largely listed as inhibitors; actives 0.35% (n = 210,000); CHO-M1 cells, IP1 TR-FRET (IP-One), carbachol + lithium; active means well fitted curve in the direction sought with a large enough effect; inconclusive means small, poorly fitted or top-dose-only effect, or another doubt; inactive means no such curve, though single readings can be large; an effect the other way counts as inactive or inconclusive;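 further: IP1 builds up when IMPase is blocked and the TR-FRET signal falls; nearly all actives have a fitted effect of over 50% in size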
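Lithium-sensitised IP1 accumulation assay; M1-expressing CHO cells treated 30 min at 37C with compound. Competitive antibody detection by time-resolved FRET followed a 10 min room-temperature lysis step.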
ALDH1A1 block – blocks purified human ALDH1A1 activity; Potency, µM (doses to about 75.3 µM), actives largely listed as inhibitors; Purified ALDH1A1, NADH fluorescence, propionaldehyde substrate; P00352; AID 1030; actives 7.3% (n = 220,000)
PNC inhibitor – blocks assembly of the perinucleolar compartment | actives 3.1% (n = 140,000) | activity change (PNC), negative = inhibition, % at 10 µM | PC3M PTB-GFP, PNC prevalence imaging, 16 h; active compounds read low | AID 2417;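 active means readout at or below -70, meaning at least 70% loss of cells showing the perinucleolar compartment, a nuclear body marking cancer cells; inconclusive means readout between -30 and a set limit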
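PC3M cells stably expressing PTB-GFP, 750–1000 cells/well, treated 16 h at 37 °C with compound (23 nl of library stock), in duplicate. After paraformaldehyde fixation and Hoechst stain, imaged at 20x; PNC prevalence scored by image analysis.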
HPGD inh – HPGD (human) dehydrogenase inhibition; P15428; purified HPGD, NADH fluorescence kinetic, PGE2 substrate; Potency, µM, hits mostly inhibitors; actives 4.3% (n = 150,000); AID 894
Target sequence (P15428 whole entry, looked up): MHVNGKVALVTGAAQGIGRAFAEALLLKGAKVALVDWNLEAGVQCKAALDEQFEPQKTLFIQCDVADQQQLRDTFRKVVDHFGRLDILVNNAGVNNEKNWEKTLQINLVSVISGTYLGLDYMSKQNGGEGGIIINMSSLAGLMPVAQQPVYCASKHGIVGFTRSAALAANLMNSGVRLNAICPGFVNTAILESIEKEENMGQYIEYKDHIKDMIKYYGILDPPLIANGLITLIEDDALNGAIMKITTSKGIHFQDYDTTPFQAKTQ
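20 nM HPGD preincubated 15 min at room temperature with compound in 50 mM Tris-HCl pH 8, 0.01% Tween 20. Started with 1 mM NAD+ and 30 uM prostaglandin E2; NADH fluorescence (360/450 nm) read 5 times over 30-s intervals, last minus first.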
NPSR antag – antagonists of human neuropeptide S receptor cAMP signaling; Q6W5P4; CHO-NPSR cells, cAMP TR-FRET, antagonist mode; Potency, µM (highest dose often 38.3 µM), actives largely listed as inhibitors; actives 1% (n = 220,000); AID 1461; active means well fitted curve in the direction sought with a large enough effect; inconclusive means small, poorly fitted or top-dose-only effect, or another doubt; inactive means no such curve, though single readings can be large; an effect the other way counts as inactive or inconclusive; further: nearly all actives have a fitted effect of over 50% in size
Hits are given with their value; n = inactive; u = inconclusive; x = not tested or not shown; ! = not active in a repeat; [ ] = dose if it differs, or a comment. Most compounds without a hit are left out; they make up all but 11% or so of the library. Unless noted, the call rests on the fitted dose curve; in most records, active means well fitted inhibition curve with a large enough effect (not every such curve was filed as active); inconclusive means small, poorly fitted or top-dose-only effect, or another doubt; inactive means no such curve, though single readings can be large or run the other way.

SMILES	IMPase cell inh	IMPase Li cell	ALDH1A1 block	PNC inhibitor	HPGD inh	NPSR antag
BrCC(Br)(Br)Br	x	n	2µM	x	n	x
CC(=O)c1ccc2c(c1)C1C(Cl)C(Sc3ccccc3[N+](=O)[O-])CC1C(c1ccccc1[N+](=O)[O-])N2 (stereo unspecified)	n	n	u	u	u	n
CN1CCN2c3ccc(N)cc3CC3(C(=O)NC(=O)NC3=O)C2C1 (stereo unspecified)	x	x	x	x	x	n
O=C(O)CNC(=O)[C@@H](CS)Cc1ccccc1	n	n	u	x	7.9µM	x
c1ccc(Nc2ccc(Nc3ccccc3)cc2)cc1	x	n	u	x	n	x
Cc1cc(N2CCCC2)ccc1C=C(C#N)C#N	x	n	n	x	x	n
CC(=O)C1C2c3ccccc3OC1(C)N=c1s/c(=C/c3cn(C)nc3C)c(=O)n12 (stereo unspecified)	n	n	10µM	u	28µM	n
CN1C(=O)NC(=O)/C(=C\C=C\c2ccccc2[N+](=O)[O-])C1=O	x	n	u	x	x	10µM
CCCCn1c(O)c(C(C)=NC(Cc2c[nH]c3ccccc23)C(=O)OC)c(=O)[nH]c1=O (stereo unspecified)	n	n	n	u	n	n
Cc1cc([N+](=O)[O-])c2ccccc2[n+]1[O-]	x	x	x	x	x	10µM
CC/C(=N\NC(=S)Nc1ccccc1)c1c(O)[nH]c(=O)[nH]c1=O	x	x	x	x	x	n
CC(Cc1ccccc1Sc1ccc(O)cc1)N(C)C (stereo unspecified)	n	n	n	u	n	n
CC1(C)C(C=C(Cl)Cl)C1C(=O)OC(C#N)c1cccc(Oc2ccccc2)c1 (stereo unspecified)	x	n	25.1µM!	x	n	x
C=CC(=O)OCC(CO)(COC(=O)C=C)COC(=O)C=C	x	n	0.398µM	x	n	x
O=Nc1ccc(Nc2ccccc2)cc1	x	n	0.063µM	x	n	x
O=C1NC(=O)N(Cc2ccccc2)C(=O)/C1=C/c1cnc(-c2ccccc2)nc1	x	n	n	x	x	10µM
COc1ccc(C(C)=O)cc1CC(C(=O)c1ccc(Br)cc1)N(C)C (stereo unspecified)	n	n	n	u	n	n
C=C(C)[C@H]1CN[C@H](C(=O)O)[C@@H]1CC(=O)O	n	n	n	x	n	x
CC(N=Cc1c(O)[nH]c(=O)[nH]c1=O)c1ccccc1 (stereo unspecified)	n	n	u	n	28µM	u
O=C(N=Nc1c(O)[nH]c(=O)[nH]c1=O)C1COc2cc3ccccc3cc2O1 (stereo unspecified)	x	n	u	x	x	n
CC(C)c1ccc(N2C(=O)NC(=O)/C(=C/c3cnc(-c4ccccc4)nc3)C2=O)cc1	n	n	19µM	n	13µM	n
CCCCNC(=O)/C(C#N)=c1\s/c(=C\c2ccccc2OC(F)F)c(=O)n1CCCOC	n	u	u	n	n	n
CC12CCC3C(=CCc4cc(O)ccc43)C1CCC2=O (stereo unspecified)	x	n	u	x	n	x
CCOC(=O)c1ccc(N2C(=O)CC(N3CCC(O)(c4ccc(Cl)cc4)CC3)C2=O)cc1 (stereo unspecified)	n	n	7.9µM	n	n	n
N#Cc1c(/N=C/c2c(O)n(Cc3ccco3)c(=O)[nH]c2=O)sc2c1CCCC2	n	n	28µM	n	n	n
SMILES	IMPase cell inh	IMPase Li cell	ALDH1A1 block	PNC inhibitor	HPGD inh	NPSR antag
O=c1oc2ccccc2c(O)c1C(c1ccc([N+](=O)[O-])cc1)c1c(O)c2ccccc2oc1=O	x	n	u	x	x	n
C1CNC2NCCNC2N1 (stereo unspecified)	n	n	n	-100	n	n
O=C1NC(=O)N(CCc2ccc(F)cc2)C(=O)/C1=C\C=C\c1ccccc1	x	n	1.6µM	x	x	n
O=C1NC(=S)N(c2ccc(F)cc2)C(=O)/C1=C\c1ccoc1	x	n	u	x	x	n
COc1cccc(C(=O)N2CCC3(CC2)OCCO3)c1	x	x	x	x	x	n
O=C1CC(N2CC=C(c3ccccc3)CC2)C(=O)N1c1ccc(F)cc1 (stereo unspecified)	n	n	u	n	n	n
Cc1nn(Cc2ccccc2)c(C)c1C(=O)OCC(=O)Nc1ccccc1SCC#N	n	n	25µM	n	n	n
CC1CC(C)CN(CC(=O)c2ccc(OC(F)F)cc2)C1 (stereo unspecified)	n	n	1.3µM	u	n	n
Nc1ccc(Cl)cc1	x	n	n	x	n	x
CN1CCN(c2ccc(/C=C3\C(=O)NC(=S)N(c4cccc(Br)c4)C3=O)o2)CC1	x	n	u	u	n	n
